We go through 20 compounds from PubChem BioAssay.

Values without a mark were called inactive. For some of these results: Entries with a potency or affinity are not part of this list. Calls of active or inactive are those of the source. Unless noted, how the calls were made is not given here.

A short description of assay [1]: antimalarial activity against Dd2 strain (AID 2302;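 active means growth inhibition above 50% at the single 2 µM test dose, taken to imply half-maximal potency below 2 µM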;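 further: 0% = DMSO untreated growth and 100% = chloroquine plus artemisinin killed control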). The note with it: P. falciparum Dd2 in RBCs, LDH growth readout, 72 h; at 2 µM; hits give high values.
A short description of assay [2]: HepG2 cytotoxicity, primary screen, cytotoxicity control for P. falciparum antimalarial project, cell-based, ATP luminescence (AID 2303;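 active means inhibition above 50%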;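 further: 0% = DMSO wells and 100% = digitonin-killed cells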). To be noted: HepG2 viability, 24-48 h, at 10 µM, hits give high values.
Assay [3] has as its target L-lactate dehydrogenase (Plasmodium falciparum (isolate CDC / Honduras)) (UniProt Q27743). Kind of assay: PfLDH activity inhibition – cell lysate, 3D7 strain, counter-screen for P. falciparum growth inhibition project (AID 2304).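 Further: 0% = vehicle and 100% = reference inhibitor.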 To be noted: P. falciparum 3D7 crude extract, LDH APAD/NBT absorbance; at 2 µM; hits give high values. On the technique in general: Counterscreens check selectivity or assay interference.

A short description of assay [4]: inhibition of 3D7 malaria parasite growth – strain 3D7 (AID 2306).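 Further: 0% = DMSO wells and 100% = chloroquine plus artemisinin control wells.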 To be noted: P. falciparum 3D7 erythrocytic growth, LDH absorbance, 72 h; at 2 µM; hits give high values.
For assay [5], the target named is Calcium-dependent protein kinase 1 (Plasmodium falciparum (isolate 3D7)) (UniProt P62344). Nature of the assay: PfCDPK1 kinase inhibitors, biochemical, TCAMS library (AID 1159585; cut-off not given, nearly all actives have IC50 up to about 0.98 µM;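 further: inhibitors leave more ATP so luminescence rises with inhibition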). The note with it: recombinant PfCDPK1, Kinase-Glo ATP depletion luminescence.
In assay [6] the target is Plasmodium falciparum protein kinase 6 (PK6, PF3D7_1337100) (UniProt Q8IDW1). Nature of the assay: PfPK6 kinase inhibitors, biochemical, TCAMS library (AID 1159586). To be noted: recombinant PfPK6, Kinase-Glo ATP depletion luminescence.
Assay [7] concerns the target Protein kinase 7 (PK7), Plasmodium falciparum 3D7 (PF3D7_0213400) (UniProt Q7YTF7). Kind of assay: inhibition of Plasmodium PK7 catalytic activity – biochemical, TCAMS antimalarial set, Kinase-Glo luminescence (AID 1159587). The note with it: recombinant PfPK7, Kinase-Glo ATP depletion luminescence. On the technique in general: Kinase-Glo measures the ATP left after a reaction by luminescence.

Assay [8] addresses Calcium-dependent protein kinase 4 (Plasmodium falciparum (isolate 3D7)) (UniProt Q8IBS5). Kind of assay: PfCDPK4 kinase inhibitors, biochemical, TCAMS library (AID 1159588; cut-off not given, nearly all actives have IC50 up to about 0.91 µM). The note with it: recombinant PfCDPK4, Kinase-Glo ATP depletion luminescence.

Calcium-dependent protein kinase 4 (Plasmodium falciparum (isolate 3D7)), sequence (Q8IBS5 whole entry, looked up): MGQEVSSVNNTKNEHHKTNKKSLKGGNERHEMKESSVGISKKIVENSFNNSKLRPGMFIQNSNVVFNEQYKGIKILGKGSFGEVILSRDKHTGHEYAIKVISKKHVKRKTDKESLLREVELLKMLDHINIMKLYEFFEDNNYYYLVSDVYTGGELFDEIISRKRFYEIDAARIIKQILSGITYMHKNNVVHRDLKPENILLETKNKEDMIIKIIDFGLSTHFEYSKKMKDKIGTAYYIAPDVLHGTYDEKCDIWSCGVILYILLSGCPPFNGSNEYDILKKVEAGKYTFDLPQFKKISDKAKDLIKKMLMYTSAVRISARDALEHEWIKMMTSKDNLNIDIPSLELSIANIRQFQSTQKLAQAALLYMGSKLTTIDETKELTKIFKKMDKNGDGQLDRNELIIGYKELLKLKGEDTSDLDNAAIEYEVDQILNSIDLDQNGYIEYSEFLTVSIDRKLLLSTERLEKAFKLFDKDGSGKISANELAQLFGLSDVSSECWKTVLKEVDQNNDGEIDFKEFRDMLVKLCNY
Calcium-dependent protein kinase 1 (Plasmodium falciparum (isolate 3D7)), sequence (P62344 whole entry, looked up): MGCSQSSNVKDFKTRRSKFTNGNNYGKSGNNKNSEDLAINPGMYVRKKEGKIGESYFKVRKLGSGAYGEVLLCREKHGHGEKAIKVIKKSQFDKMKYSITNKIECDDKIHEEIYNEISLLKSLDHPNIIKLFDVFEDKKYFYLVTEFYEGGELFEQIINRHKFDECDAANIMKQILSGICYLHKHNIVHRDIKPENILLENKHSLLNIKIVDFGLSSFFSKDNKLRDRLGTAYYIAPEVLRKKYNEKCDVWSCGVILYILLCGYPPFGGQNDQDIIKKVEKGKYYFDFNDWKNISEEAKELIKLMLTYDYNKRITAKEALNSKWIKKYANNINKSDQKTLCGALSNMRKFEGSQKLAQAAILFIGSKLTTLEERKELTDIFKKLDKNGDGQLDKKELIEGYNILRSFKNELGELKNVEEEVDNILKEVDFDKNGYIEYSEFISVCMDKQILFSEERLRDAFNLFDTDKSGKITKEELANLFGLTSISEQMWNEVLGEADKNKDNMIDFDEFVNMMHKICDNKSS
Plasmodium falciparum protein kinase 6 (PK6, PF3D7_1337100), sequence (Q8IDW1 1-305): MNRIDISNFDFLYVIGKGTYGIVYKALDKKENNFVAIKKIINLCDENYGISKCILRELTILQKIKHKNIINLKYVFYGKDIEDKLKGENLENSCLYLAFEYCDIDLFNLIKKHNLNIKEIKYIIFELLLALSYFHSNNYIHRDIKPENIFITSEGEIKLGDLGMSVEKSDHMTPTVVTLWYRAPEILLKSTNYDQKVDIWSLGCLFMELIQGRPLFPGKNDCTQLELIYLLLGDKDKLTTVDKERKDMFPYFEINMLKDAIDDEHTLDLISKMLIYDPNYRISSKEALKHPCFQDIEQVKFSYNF
L-lactate dehydrogenase (Plasmodium falciparum (isolate CDC / Honduras)), sequence (Q27743 whole entry, looked up): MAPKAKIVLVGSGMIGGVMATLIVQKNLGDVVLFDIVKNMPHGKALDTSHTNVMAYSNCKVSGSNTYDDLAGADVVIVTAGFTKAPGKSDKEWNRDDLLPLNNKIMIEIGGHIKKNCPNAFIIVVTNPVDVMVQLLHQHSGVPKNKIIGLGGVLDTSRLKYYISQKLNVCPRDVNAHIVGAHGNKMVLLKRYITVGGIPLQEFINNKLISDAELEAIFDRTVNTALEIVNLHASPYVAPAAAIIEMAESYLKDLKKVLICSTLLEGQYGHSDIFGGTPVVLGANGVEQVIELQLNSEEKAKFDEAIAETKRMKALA
Protein kinase 7 (PK7), Plasmodium falciparum 3D7 (PF3D7_0213400), sequence (Q7YTF7 1-343): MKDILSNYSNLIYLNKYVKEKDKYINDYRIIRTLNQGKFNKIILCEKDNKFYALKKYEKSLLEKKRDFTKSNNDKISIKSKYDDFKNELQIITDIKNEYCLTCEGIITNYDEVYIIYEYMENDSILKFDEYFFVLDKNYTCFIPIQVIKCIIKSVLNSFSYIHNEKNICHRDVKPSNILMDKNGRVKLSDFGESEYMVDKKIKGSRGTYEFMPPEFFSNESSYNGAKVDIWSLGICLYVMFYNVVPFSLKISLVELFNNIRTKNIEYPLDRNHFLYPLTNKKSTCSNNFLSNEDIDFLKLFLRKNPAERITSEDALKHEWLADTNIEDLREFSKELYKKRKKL

As for `CN(Cc1cccc(O)c1)C1CCCN(c2cc(NC(=O)c3ccc(F)cc3)ccn2)C1` (stereo not given), the values for the growth inhibition in assay [1] and in assay [4] were 12% and 91% (active), respectively. Also, the inhibition (as a rule, the relative decrease from the control value, in per cent) in assay [2] was 8%; in assay [3], -2%. Besides, the outcome in assay [5], in assay [6], in assay [7] and in assay [8] was inactive.
Consider `O=C(CN1CCN(C(=O)c2ccco2)CC1)Nc1ccc(Br)cc1Cl`, for which the growth inhibition in assay [1] is 79% (active); in assay [4], 88% (active). Further, the inhibition is 10% in assay [2] and -6% in assay [3]. Moreover, the outcome in assay [5], in assay [6], in assay [7] and in assay [8] was inactive.
`O=C(/C=C/c1ccc(Cl)c(Cl)c1)NCCCCCCN1CCCN(C(=O)Nc2cc(Cl)cc(Cl)c2)CC1`: the figures for the growth inhibition in assay [1] and in assay [4] were 2% and 98% (active), respectively. The figures for the inhibition in assay [2] and in assay [3] were 26% and -3%, respectively. Also, the outcome in assay [5], in assay [6], in assay [7] and in assay [8] was inactive.
As for `CCCn1c(SCC(=O)Nc2cc(C(F)(F)F)ccc2Cl)n[nH]c1=O`, the growth inhibition was 94% (active) in assay [1] and 96% (active) in assay [4]. Also, the inhibition in assay [2] was -6%; in assay [3], -2%. The outcome in assay [5], in assay [6], in assay [7] and in assay [8] was inactive.
Consider `Cc1cccc(NC(=O)N(Cc2cc3cc(C)cc(C)c3[nH]c2=O)C2CC2)c1`, for which the results for the growth inhibition in assay [1] and in assay [4] were 94% (active) and 97% (active), respectively. In addition, the inhibition in assay [2] is 3%; in assay [3], 2%. Also, the result in assay [5], in assay [6], in assay [7] and in assay [8] was inactive.
For the compound `CCOC(=O)CC[C@H](NC(=O)c1ccc(NS(=O)(=O)c2ccc(-c3cnc(N)[nH]c3=O)cc2)cc1)C(=O)OCC`, the growth inhibition is 2% in assay [1] and 95% (active) in assay [4]. Also, the inhibition in assay [2] was 5%; in assay [3], 4%. Moreover, the result in assay [5], in assay [6], in assay [7] and in assay [8] was inactive.
In the case of `O=C1C[C@@H]([S@@](=O)Cc2nccs2)N1CCOCCCCCCc1ccc(Cl)cc1`, the growth inhibition is 0% in assay [1] and 91% (active) in assay [4]. For the same compound, the inhibition in assay [2] was -4%; in assay [3], 1%. Moreover, the outcome in assay [5], in assay [6], in assay [7] and in assay [8] was inactive.
As for `O=C(Nc1ccc(OC2CCN(Cc3ccc(F)cc3)C2)c(Cl)c1)c1ccoc1` (stereo not given), the growth inhibition in assay [1] and in assay [4] was 90% (active) each time. Further, the results for the inhibition in assay [2] and in assay [3] were 13% and 2%, respectively. Further, the result in assay [5], in assay [6], in assay [7] and in assay [8] was inactive.
Take `O=C(NCCCCN1CCN(c2cccc3ccccc23)CC1)c1ccc(NC(=O)c2ccc(Cl)cc2)cc1`: the growth inhibition in assay [1] is 64% (active); in assay [4], 101% (active). For the same compound, the results for the inhibition in assay [2] and in assay [3] were 38% and 6%, respectively. Moreover, the result in assay [5], in assay [6], in assay [7] and in assay [8] was inactive.
With `COC(=O)C1=CNC=C(C(=O)OC)C1c1ccc(Cl)c([N+](=O)[O-])c1`, the growth inhibition was 79% (active) in assay [1] and 93% (active) in assay [4]. The values for the inhibition in assay [2] and in assay [3] were -1% and -4%, respectively. Moreover, the outcome in assay [5], in assay [6], in assay [7] and in assay [8] was inactive.
Consider `Cc1cccc2[nH]c(-c3cccc(-c4ccc(NC(=O)C5CCCO5)cc4)c3)nc12` (stereo not given), for which the figures for the growth inhibition in assay [1] and in assay [4] were 13% and 91% (active), respectively. Further, the figures for the inhibition in assay [2] and in assay [3] were 10% and -4%, respectively. Moreover, the result in assay [5], in assay [6], in assay [7] and in assay [8] was inactive.
Consider `c1ccc2c(CNc3nc(NCC4CCCCC4)nc4nc[nH]c34)cccc2c1`, for which the figures for the growth inhibition in assay [1] and in assay [4] were 44% and 89% (active), respectively. Also, the inhibition in assay [2] and in assay [3] was -2% each time. The result in assay [5], in assay [6], in assay [7] and in assay [8] was inactive.
As for `CC(CN1CCN(C)CC1)C(=O)Nc1cccc(-c2ccc(-c3nc4ccccc4[nH]3)s2)c1` (stereo not given), the values for the growth inhibition in assay [1] and in assay [4] were 59% (active) and 97% (active), respectively. Besides, the inhibition in assay [2] and in assay [3] was 2% in each case. Also, the outcome in assay [5], in assay [6], in assay [7] and in assay [8] was inactive.
In the case of `CCN(CCCN1CCCCC1)c1cc(C)nc(Nc2ccc(C)c(Cl)c2)n1`, the growth inhibition in assay [1] was 100% (active); in assay [4] it was 101% (active). For the same compound, the inhibition in assay [2] was 32%; in assay [3], -7%. Also, the outcome in assay [5], in assay [6], in assay [7] and in assay [8] was inactive.
For `CN1CCC(c2c[nH]c3ccc(NC(=O)Nc4ccc(-c5ccncc5)c(Cl)c4Cl)cc23)CC1`, the growth inhibition in assay [1] is 19%; in assay [4], 102% (active). Further, the inhibition in assay [2] is 27%; in assay [3] it was -1%. Moreover, the outcome in assay [5], in assay [6], in assay [7] and in assay [8] was inactive.
For the compound `O=C(N[C@@H](Cc1ccccc1)CN1CCC(Oc2ccc(F)cc2)CC1)c1ccc(OCCCN2CCCCC2)cc1`, the figures for the growth inhibition in assay [1] and in assay [4] were 92% (active) and 102% (active), respectively. The values for the inhibition in assay [2] and in assay [3] were 38% and 3%, respectively. In addition, the result in assay [5], in assay [6], in assay [7] and in assay [8] was inactive.
Turning to `CC(C)NC[C@@H](O)[C@H](Cc1ccccc1)NC(=O)c1cc2c3c(c1)c(C(C)C)cn3CCS(=O)(=O)N2C`, the growth inhibition in assay [1] was 99% (active); in assay [4], 98% (active). The inhibition was 5% in assay [2] and -3% in assay [3]. The result in assay [5], in assay [6], in assay [7] and in assay [8] was inactive.
With `COc1ccc(O)cc1Cc1cnc2nc(N)nc(N)c2c1C`, the results for the growth inhibition in assay [1] and in assay [4] were 97% (active) and 92% (active), respectively. Also, the inhibition was 67% (active) in assay [2] and -2% in assay [3]. The outcome in assay [5], in assay [6], in assay [7] and in assay [8] was inactive.
In the case of `O=C(Nc1cccc(CN2CCCN(Cc3cccnc3)CC2)c1)c1cc2ccccc2s1`, the growth inhibition in assay [1] is 28%; in assay [4], 92% (active). In addition, the inhibition in assay [2] is 15%; in assay [3], 1%. For the same compound, the outcome in assay [5], in assay [6], in assay [7] and in assay [8] was inactive.
Turning to `COc1ccc(-c2cnc3[nH]cc(-c4ccc(CCC(=O)O)cc4)c3c2)cn1`, the figures for the growth inhibition in assay [1] and in assay [4] were 95% (active) and 98% (active), respectively. Moreover, the inhibition in assay [2] is 25%; in assay [3], -5%. For the same compound, the result in assay [5], in assay [6], in assay [7] and in assay [8] was inactive.
